# Source: the supplement of paper PMC12819154, “High-throughput peptide-centric local stability assay extends protein–ligand identification to membrane proteins, tissues and bacteria” (Nature Structural & Molecular Biology, 2025)
# Compound: Nc1ncnc2c1ncn2[C@@H]1O[C@H](COP(=O)(O)OP(=O)(O)OP(=O)(O)O)[C@@H](O)[C@H]1O [adenosine 5'-triphosphate]
# Assay: log2 fold change of tryptic peptide abundance, ligand vs vehicle (limited proteolysis) (log2 ratio); higher = more trypsin-susceptible (destabilized)
# Conditions: ligand concentration: 5 mM; sample: E. coli desalted lysate; replicate design: treated before aliquoting
# Description: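 HT-PELSA: desalted E. coli K-12 BW25113 lysate (with 12 mM MgCl2) incubated with 5 mM ATP (pH 7) or water for 30 min at 25 C, then a 4 min trypsin pulse at 22 C. Peptides were quantified by DIA-MS (4 replicates). Value is the peptide log2 fold change (treated/control); negative = stabilized. Scale: negative = ligand-stabilized region.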
# 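Note: lysate desalted by size exclusion to strip endogenous ATP, peptide intensities built from DIA-NN precursor signals, and peptides missing any value discarded before comparison.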
# Chain of UniProt P07001 (P07001 whole entry): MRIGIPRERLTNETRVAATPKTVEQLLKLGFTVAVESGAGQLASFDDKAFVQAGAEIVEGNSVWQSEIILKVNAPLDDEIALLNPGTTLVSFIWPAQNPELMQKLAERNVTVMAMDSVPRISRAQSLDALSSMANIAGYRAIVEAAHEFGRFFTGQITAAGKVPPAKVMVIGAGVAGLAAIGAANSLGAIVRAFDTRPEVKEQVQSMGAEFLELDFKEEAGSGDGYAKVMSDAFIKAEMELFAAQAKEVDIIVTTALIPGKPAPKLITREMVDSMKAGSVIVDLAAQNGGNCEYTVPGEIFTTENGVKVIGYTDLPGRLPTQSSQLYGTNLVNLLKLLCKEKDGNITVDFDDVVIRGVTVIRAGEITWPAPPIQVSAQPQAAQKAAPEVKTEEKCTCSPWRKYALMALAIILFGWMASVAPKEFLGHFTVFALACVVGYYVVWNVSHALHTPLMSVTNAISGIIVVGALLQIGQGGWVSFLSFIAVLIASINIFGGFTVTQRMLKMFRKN
# Chain of UniProt P12282 (P12282 whole entry): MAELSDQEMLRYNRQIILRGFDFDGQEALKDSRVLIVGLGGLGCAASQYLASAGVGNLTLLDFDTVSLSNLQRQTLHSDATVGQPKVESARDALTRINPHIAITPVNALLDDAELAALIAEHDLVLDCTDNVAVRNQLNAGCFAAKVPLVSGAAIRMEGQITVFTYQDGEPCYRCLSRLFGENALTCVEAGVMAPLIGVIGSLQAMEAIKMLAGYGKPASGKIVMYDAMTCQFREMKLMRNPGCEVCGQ
# Chain of UniProt P77265 (P77265 whole entry): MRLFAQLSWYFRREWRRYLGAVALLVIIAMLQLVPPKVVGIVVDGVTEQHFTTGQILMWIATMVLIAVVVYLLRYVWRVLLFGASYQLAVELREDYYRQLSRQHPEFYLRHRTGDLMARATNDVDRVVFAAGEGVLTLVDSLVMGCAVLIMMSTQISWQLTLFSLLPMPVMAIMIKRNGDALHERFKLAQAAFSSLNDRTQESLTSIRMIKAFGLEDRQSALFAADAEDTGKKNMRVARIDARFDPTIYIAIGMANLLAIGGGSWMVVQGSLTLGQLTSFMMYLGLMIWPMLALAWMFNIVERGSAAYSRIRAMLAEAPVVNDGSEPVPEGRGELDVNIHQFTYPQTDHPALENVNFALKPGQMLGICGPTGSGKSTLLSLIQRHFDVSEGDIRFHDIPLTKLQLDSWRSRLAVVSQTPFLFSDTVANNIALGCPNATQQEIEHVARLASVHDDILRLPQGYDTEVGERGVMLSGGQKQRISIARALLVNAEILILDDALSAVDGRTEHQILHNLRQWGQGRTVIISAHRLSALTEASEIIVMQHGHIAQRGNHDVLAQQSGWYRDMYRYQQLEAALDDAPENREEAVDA
# Chain of UniProt P77395 (P77395 whole entry): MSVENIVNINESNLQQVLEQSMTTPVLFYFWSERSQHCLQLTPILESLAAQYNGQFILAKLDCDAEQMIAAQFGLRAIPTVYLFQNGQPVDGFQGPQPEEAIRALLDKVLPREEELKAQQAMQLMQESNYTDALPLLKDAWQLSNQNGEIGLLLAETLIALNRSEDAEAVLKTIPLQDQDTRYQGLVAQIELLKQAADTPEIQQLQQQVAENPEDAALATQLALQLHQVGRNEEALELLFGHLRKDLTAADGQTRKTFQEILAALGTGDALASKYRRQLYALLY
# Chain of UniProt P26281 (P26281 whole entry): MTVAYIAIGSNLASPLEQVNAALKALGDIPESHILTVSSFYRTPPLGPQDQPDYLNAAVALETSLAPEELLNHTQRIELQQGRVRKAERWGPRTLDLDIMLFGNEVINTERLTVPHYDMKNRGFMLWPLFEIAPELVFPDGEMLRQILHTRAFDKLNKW
# Chain of UniProt P32173 (P32173 whole entry): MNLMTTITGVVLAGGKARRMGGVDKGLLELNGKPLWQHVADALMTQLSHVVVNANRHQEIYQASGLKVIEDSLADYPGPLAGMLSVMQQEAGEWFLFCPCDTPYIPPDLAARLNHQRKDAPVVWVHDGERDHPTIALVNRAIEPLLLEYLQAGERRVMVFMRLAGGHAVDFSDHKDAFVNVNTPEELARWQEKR
# Chain of UniProt P21499 (P21499 whole entry): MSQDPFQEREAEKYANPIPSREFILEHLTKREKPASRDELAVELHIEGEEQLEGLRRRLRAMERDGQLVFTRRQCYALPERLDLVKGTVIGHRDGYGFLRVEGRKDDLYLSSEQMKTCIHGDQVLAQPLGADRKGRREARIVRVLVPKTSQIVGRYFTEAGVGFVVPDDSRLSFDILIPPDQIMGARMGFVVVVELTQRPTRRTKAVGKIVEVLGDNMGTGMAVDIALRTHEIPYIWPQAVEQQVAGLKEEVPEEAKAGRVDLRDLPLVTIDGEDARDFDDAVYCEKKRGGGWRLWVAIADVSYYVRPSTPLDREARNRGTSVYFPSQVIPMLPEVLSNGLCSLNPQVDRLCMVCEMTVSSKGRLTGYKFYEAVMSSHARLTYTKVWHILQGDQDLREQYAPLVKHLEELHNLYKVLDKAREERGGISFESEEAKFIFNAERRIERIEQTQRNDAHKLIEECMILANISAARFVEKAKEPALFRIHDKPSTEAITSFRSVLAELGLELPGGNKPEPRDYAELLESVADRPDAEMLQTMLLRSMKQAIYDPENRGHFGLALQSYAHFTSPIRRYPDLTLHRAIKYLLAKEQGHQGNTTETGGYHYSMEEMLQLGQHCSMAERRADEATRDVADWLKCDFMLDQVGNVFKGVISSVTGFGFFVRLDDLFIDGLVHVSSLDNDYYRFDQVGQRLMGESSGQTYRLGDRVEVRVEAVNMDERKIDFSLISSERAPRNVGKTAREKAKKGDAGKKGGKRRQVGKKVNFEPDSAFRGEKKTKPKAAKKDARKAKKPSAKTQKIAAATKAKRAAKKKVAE
# Chain of UniProt P75957 (P75957 whole entry): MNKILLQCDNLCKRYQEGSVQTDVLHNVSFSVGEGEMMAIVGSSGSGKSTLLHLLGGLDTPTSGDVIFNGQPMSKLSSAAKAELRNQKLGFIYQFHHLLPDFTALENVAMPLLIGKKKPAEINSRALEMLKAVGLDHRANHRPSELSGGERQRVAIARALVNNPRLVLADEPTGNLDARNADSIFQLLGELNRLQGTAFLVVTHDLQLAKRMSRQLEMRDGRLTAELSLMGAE
# Chain of UniProt P23874 (P23874 whole entry): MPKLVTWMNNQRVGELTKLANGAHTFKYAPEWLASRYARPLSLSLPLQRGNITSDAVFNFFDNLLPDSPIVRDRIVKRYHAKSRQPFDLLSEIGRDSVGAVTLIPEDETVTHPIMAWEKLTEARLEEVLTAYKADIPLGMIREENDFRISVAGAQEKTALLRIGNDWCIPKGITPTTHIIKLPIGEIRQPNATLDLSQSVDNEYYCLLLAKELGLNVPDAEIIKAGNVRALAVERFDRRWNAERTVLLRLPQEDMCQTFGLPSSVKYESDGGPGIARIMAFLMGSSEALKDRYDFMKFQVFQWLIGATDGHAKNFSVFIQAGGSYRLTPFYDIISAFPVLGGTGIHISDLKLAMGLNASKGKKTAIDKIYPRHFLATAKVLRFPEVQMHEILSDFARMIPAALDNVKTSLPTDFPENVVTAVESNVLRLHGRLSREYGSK
# Chain of UniProt P0AG16 (P0AG16 whole entry): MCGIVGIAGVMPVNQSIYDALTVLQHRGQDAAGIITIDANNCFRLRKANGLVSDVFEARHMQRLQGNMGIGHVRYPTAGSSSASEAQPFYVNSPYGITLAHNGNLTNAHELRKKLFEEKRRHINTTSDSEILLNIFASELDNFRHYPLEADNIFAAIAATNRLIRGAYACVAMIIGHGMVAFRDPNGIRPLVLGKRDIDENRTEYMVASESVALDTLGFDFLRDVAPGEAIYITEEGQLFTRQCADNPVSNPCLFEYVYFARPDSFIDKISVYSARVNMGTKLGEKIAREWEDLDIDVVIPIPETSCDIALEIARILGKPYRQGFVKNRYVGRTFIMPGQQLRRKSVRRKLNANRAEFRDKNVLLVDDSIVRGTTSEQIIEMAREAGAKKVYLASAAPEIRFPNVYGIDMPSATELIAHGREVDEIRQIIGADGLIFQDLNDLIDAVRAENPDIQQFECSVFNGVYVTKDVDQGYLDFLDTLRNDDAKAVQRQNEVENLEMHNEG
# Chain of UniProt P31548 (P31548 whole entry): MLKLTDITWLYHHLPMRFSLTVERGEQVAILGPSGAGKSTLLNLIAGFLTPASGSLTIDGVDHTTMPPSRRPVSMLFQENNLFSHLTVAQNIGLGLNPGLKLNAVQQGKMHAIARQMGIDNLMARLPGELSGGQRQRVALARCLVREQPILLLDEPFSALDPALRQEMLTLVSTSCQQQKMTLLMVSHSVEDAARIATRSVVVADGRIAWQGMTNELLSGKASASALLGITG
# Chain of UniProt P77252 (P77252 whole entry): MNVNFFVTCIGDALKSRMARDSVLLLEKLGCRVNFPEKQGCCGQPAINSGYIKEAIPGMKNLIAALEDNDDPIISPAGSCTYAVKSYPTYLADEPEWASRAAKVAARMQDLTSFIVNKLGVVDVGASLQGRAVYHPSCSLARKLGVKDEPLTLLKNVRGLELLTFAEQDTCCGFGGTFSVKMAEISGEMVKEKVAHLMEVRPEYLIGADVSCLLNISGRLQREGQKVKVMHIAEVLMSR
# Chain of UniProt P75974 (P75974 whole entry): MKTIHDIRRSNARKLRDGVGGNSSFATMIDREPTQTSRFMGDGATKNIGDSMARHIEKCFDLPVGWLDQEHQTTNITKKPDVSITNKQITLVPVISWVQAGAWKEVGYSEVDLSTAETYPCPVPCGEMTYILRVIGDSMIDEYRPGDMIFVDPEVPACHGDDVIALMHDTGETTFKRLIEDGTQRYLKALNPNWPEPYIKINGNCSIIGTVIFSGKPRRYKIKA
# Chain of UniProt P64602 (P64602 whole entry): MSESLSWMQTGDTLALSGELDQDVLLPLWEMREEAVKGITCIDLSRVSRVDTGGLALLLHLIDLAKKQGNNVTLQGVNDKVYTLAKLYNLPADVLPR
row,Target,log2 fold change
1,"UniProt P37349 (peptide sequence: LIAKGPEAEEALIAFR, peptide start residue: 217)",0.492
2,"UniProt P29018 (peptide sequence: HLSWVGQNPQLPAATLR, peptide start residue: 424)",-0.418
3,"UniProt P07001 (peptide sequence: FFTGQITAAGK, peptide start residue: 152)",-0.651
4,"UniProt P09832 (peptide sequence: HVTCAYR, peptide start residue: 313)",0.367
5,"UniProt P26281 (peptide sequence: ALGDIPESHILTVSSFYR, peptide start residue: 25)",-3.29
6,"UniProt P09152 (peptide sequence: GHEFMLK, peptide start residue: 724)",0.491
7,"UniProt P23883 (peptide sequence: ALSLAIENR, peptide start residue: 13)",-2.59
8,"UniProt P32684 (peptide sequence: ITLVQGLNR, peptide start residue: 179)",0.498
9,"UniProt P27240 (peptide sequence: IKDLVVFTDENNSK, peptide start residue: 7)",-0.431
10,"UniProt P34209 (peptide sequence: MTGDNPDAPR, peptide start residue: 166)",-0.261
11,"UniProt P02359 (peptide sequence: FVNILMVDGK, peptide start residue: 26)",0.921
12,"UniProt P03018 (peptide sequence: AHHMDANLPQDFQILDSEDQLR, peptide start residue: 100)",-2.2
13,"UniProt P0A9M8 (peptide sequence: LSVFKPIAQPRTGGDAPDQTTTIVR, peptide start residue: 34)",2.79
14,"UniProt P77265 (peptide sequence: QHPEFYLR, peptide start residue: 103)",-0.556
15,"UniProt P12282 (peptide sequence: QTLHSDATVGQPK, peptide start residue: 74)",-1.54
16,"UniProt P77395 (peptide sequence: RQLYALLY, peptide start residue: 277)",0.6
17,"UniProt P25437 (peptide sequence: SQLPGMVEDAMK, peptide start residue: 321)",-0.846
18,"UniProt P08200 (peptide sequence: AAIEYAIANDRDSVTLVHK, peptide start residue: 212)",-0.698
19,"UniProt P39161 (peptide sequence: QILAALIK, peptide start residue: 203)",0.746
20,"UniProt P09053 (peptide sequence: ILAEEIERAWAESH, peptide start residue: 404)",-0.817

row,Target,log2 fold change
1,"UniProt P67910 (peptide sequence: YFNVYGPR, peptide start residue: 167)",-0.736
2,"UniProt P23874 (peptide sequence: ISVAGAQEK, peptide start residue: 149)",-4.86
3,"UniProt P77252 (peptide sequence: DEPLTLLK, peptide start residue: 148)",0.328
4,"UniProt P17888 (peptide sequence: TNYAVSGER, peptide start residue: 188)",-1.98
5,"UniProt P0AG16 (peptide sequence: TFIMPGQQLR, peptide start residue: 334)",-0.26
6,"UniProt P46859 (peptide sequence: GDFDVIESR, peptide start residue: 112)",-0.658
7,"UniProt P76134 (peptide sequence: TMNSVQLTAQK, peptide start residue: 298)",-0.467
8,"UniProt P31548 (peptide sequence: LPGELSGGQR, peptide start residue: 126)",-0.702
9,"UniProt P64602 (peptide sequence: GITCIDLSR, peptide start residue: 38)",0.802
10,"UniProt P75957 (peptide sequence: KKPAEINSR, peptide start residue: 117)",-1.5
11,"UniProt P37675 (peptide sequence: IVDLPMKLVGHK, peptide start residue: 78)",0.735
12,"UniProt P08839 (peptide sequence: TSHTSIMAR, peptide start residue: 187)",0.443
13,"UniProt P75974 (peptide sequence: LIEDGTQR, peptide start residue: 178)",0.336
14,"UniProt P77615 (peptide sequence: AIEELQYQPNKLAR, peptide start residue: 40)",0.358
15,"UniProt P31129 (peptide sequence: SNMDVLTGLPGRR, peptide start residue: 129)",-1.39
16,"UniProt P21499 (peptide sequence: DGQLVFTR, peptide start residue: 65)",-0.675
17,"UniProt P10443 (peptide sequence: GLPVVATNDVR, peptide start residue: 193)",0.539
18,"UniProt P32173 (peptide sequence: DAPVVWVHDGERDHPTIALVNR, peptide start residue: 119)",-0.372
19,"UniProt P30855 (peptide sequence: YSQTSAGR, peptide start residue: 888)",0.38
20,"UniProt P25519 (peptide sequence: IDRDEENKPNR, peptide start residue: 329)",-1.08
